Experimental data: ChEMBL document CHEMBL1961873, “Compounds: GSK PKIS; Assays: Nanosyn kinase panel” (2012)

Each compound was assayed against Receptor tyrosine-protein kinase erbB-4 (Homo sapiens) (UniProt Q15303). Settings: at 1 µM.
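Further: each value is a mean percent inhibition of ERBB4.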

Sequence of Receptor tyrosine-protein kinase erbB-4 (Homo sapiens) (Q15303 whole entry): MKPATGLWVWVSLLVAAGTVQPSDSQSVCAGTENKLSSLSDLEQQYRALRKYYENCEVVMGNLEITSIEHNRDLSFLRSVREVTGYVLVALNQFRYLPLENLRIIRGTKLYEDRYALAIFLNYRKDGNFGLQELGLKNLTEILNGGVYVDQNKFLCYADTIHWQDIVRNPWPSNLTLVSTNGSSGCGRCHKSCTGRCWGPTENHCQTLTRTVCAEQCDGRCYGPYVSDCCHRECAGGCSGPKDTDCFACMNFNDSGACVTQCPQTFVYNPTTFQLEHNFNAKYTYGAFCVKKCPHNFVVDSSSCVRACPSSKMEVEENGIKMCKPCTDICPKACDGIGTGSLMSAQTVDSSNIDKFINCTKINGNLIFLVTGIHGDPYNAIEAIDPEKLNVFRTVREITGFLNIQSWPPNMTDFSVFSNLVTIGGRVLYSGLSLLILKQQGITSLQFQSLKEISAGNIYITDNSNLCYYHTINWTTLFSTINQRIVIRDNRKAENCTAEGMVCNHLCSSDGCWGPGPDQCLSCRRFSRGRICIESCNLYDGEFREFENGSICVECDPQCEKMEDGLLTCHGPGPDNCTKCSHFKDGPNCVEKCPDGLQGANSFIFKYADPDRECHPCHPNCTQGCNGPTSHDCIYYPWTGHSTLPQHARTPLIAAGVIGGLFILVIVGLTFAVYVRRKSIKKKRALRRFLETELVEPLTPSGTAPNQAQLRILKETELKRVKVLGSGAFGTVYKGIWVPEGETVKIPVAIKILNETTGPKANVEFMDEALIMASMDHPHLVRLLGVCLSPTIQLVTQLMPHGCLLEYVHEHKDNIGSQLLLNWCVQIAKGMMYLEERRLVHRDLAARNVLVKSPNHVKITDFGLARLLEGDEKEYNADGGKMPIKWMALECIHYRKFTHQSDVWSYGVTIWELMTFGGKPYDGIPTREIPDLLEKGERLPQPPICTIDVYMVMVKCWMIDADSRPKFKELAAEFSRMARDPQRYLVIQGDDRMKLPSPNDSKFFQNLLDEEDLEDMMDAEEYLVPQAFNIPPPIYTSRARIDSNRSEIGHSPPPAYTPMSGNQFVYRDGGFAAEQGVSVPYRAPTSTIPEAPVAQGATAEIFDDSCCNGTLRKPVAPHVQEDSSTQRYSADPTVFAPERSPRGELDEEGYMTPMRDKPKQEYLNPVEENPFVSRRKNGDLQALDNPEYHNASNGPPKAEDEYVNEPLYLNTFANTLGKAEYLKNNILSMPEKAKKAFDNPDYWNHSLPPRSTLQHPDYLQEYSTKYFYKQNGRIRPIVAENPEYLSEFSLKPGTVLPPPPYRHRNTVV

Compared with `C[C@@H](Oc1cc(-n2cnc3ccc(OCC4CCN(C)CC4)cc32)sc1C(N)=O)c1ccccc1C(F)(F)F`, `C[C@@H](Oc1cc(-n2cnc3ccc(OC[C@@H](O)CO)cc32)sc1C(N)=O)c1ccccc1Cl` is lower in inhibition: -0.34% for the first, -1.55% for the second.

First: Cc1cc(O)cc(C)c1/C=C/c1cncc(C(=O)N(C)C)c1
Second: COC(=O)c1cncc(/C=C/c2c(C)cc(O)cc2C)c1
The inhibition of the first is lower: 7.51% for the first, 10% for the second.

First: c1ccc(Nc2ncc(-c3ccccc3)o2)cc1
Second: CCS(=O)(=O)c1ccc(OC)c(Nc2ncc(-c3cccc(OC)c3)o2)c1
The inhibition of the first is lower: 16% for the first, 22.1% for the second.

Compared with `COc1ccc(-c2nn3ncccc3c2-c2ccnc(Nc3cccc(C(F)(F)F)c3)n2)cc1`, `Cc1ccc2c(-c3ccnc(Nc4ccc5c(c4)OCCO5)n3)c(-c3ccc(C(F)(F)F)cc3)nn2n1` is lower in inhibition: 83.1% for the first, 16.3% for the second.

First: Cc1ccc(NC(=O)CC2CC2)cc1-c1ccc(C(=O)NCC2CC2)cc1
Second: Cc1ccc(Nc2ccnc(Nc3cccc(C(N)=O)c3)n2)cc1O
The inhibition of the first is lower: 8.12% for the first, 20.2% for the second.

Compared with `COC(=O)c1ccc2c(c1)C(=Cc1cc(Br)c(O)c(Br)c1)C(=O)N2`, `CC(C)c1ccc2c(c1)NC(=O)/C2=N/Nc1ccc(S(N)(=O)=O)cc1` is lower in inhibition: 14.2% for the first, 2.39% for the second.

Going from `COc1cc(/C=N/Nc2ncnc3c2cnn3C(C)C)ccc1O` to `COc1cccc(-n2ncc3c(N/N=C/c4ccc(C)cc4)ncnc32)c1`, the inhibition rises from 6.31% to 11.9%.

Going from `Nc1ccc(C#Cc2cncnc2Nc2ccc(OCc3cccc(F)c3)c(Cl)c2)cc1` to `CS(=O)(=O)CCNCc1nc(-c2ccc3ncnc(Nc4ccc(OCc5cccc(C(F)(F)F)c5)cc4)c3c2)cs1`, the inhibition falls from 54.4% to 25.6%.

Compared with `ON=C1CCc2cc(-c3nc(C4CCNCC4)[nH]c3-c3ccncc3)ccc21`, `Oc1cccc(-c2nc(-c3ccccc3)[nH]c2-c2ccncc2)c1` is higher in inhibition: 10.6% for the first, 19.4% for the second.

First: Cc1cc(Cl)cc2c1NC(=O)C2=NNc1ccc(S(N)(=O)=O)cc1
Second: NS(=O)(=O)c1ccc(NC=C2C(=O)Nc3ccc4ncsc4c32)cc1
The inhibition of the first is lower: 6.7% for the first, 11.2% for the second.

Going from `CC(C)c1ccc(Nc2nccc(-c3cnn4ncccc34)n2)cc1` to `N#Cc1cccc(Nc2nccc(-c3cnn4ncccc34)n2)c1`, the inhibition rises from 11.6% to 19.1%.

Compared with `CN1CCN(C(=O)c2ccc(NC(=O)Nc3ccc(N(C)c4ccnc(Nc5ccc(CS(C)(=O)=O)cc5)n4)cc3)cc2)CC1`, `COC(=O)Nc1nc2cc(Oc3ccc(NC(=O)Nc4cccc(Br)c4)cc3)ccc2[nH]1` is lower in inhibition: 17.1% for the first, 11.2% for the second.

Going from `COc1cccc(-n2ncc3c(N/N=C/c4ccc(S(C)(=O)=O)cc4)ncnc32)c1` to `COc1cccc(-n2nc(C)c3c(N/N=C(\C)c4ccncc4)ncnc32)c1`, the inhibition falls from 7.9% to -0.06%.

Going from `NS(=O)(=O)c1ccc(-c2cc3ccncc3cc2OCc2ccccc2)cc1` to `NS(=O)(=O)c1cccc(-c2cc3ccncc3cc2OCc2ccccc2)c1`, the inhibition rises from 8.97% to 9.16%.

Compared with `NS(=O)(=O)c1ccc(Nc2cc(-c3cccc(O)c3)n[nH]2)cc1`, `COc1cc2ncnc(Nc3ccc(C)c(O)c3)c2cc1OC` is higher in inhibition: 14.3% for the first, 68.7% for the second.

Compared with `CCn1c(-c2nonc2N)nc2ccc(F)cc21`, `COc1cc(Nc2nccc(-c3cnn4ncccc34)n2)cc(OC)c1` is lower in inhibition: 20.7% for the first, 8.81% for the second.

Compound `COc1cc2ncn(-c3cc(OCc4ccccc4S(C)(=O)=O)c(C#N)s3)c2cc1OC` has an inhibition of 8.72%.
